According to article PMC11006913:
Residue numbers refer to the chain shown, from its start.

Legend:
Test in all cases: PBM; 200 nM protein, PBS
Settings in all cases: dsDNA, one strand shown
HOXB4 [1] = biological target: HOXB4 (Homo sapiens, UniProt P17483 148-234)
VENTX [2] = biological target: T1, VENTX (Homo sapiens, UniProt O95231 78-163, R121Q)
T1 sequence: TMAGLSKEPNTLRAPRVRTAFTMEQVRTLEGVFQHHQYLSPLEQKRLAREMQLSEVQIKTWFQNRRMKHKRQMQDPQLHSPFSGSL

HOXA4 [3] = biological target: HOXA4 (Homo sapiens, UniProt Q00056 201-287, W262R)
ALX4 = ALX4 (Homo sapiens, UniProt Q9H161 200-286)
PRRX1 [4] = biological target: PRRX1 (Homo sapiens, UniProt P54821 80-166, F113S)
VENTX [5] = biological target: T2, VENTX (Homo sapiens, UniProt O95231 78-163, Y115F)
T2 sequence: T1 sequence with Y38F, Q44R

HOXB6 [6] = biological target: HOXB6 (Homo sapiens, UniProt P17509 132-218, K202E)
HOXA2 [7] = biological target: HOXA2 (Homo sapiens, UniProt O43364 129-215, R185T)
HOXA4 [8] = biological target: HOXA4 (Homo sapiens, UniProt Q00056 201-287, R217L)
HOXB4 [9] = biological target: HOXB4 (Homo sapiens, UniProt P17483 148-234, V174I)
PAX4 = biological target: T3, PAX4 (Homo sapiens, UniProt O43316 9-242, R200Q)
T3 sequence: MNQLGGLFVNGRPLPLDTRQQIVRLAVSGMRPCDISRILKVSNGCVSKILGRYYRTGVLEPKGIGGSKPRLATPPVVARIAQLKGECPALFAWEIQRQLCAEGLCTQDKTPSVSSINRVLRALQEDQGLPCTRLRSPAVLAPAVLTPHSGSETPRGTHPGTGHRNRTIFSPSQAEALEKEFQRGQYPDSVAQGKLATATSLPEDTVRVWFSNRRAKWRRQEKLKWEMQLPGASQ

HOXA2 [10] = biological target: HOXA2 (Homo sapiens, UniProt O43364 129-215, R185K)
HOXA4 [11] = biological target: HOXA4 (Homo sapiens, UniProt Q00056 201-287)
MSX2 [12] = biological target: MSX2 (Homo sapiens, UniProt P35548 130-214)
MSX2 [13] = biological target: MSX2 (Homo sapiens, UniProt P35548 130-214, F161Y)
VAX1 [14] = biological target: VAX1 (Homo sapiens, UniProt Q5SQQ9 86-172, T142I)
HOXA4 [15] = biological target: HOXA4 (Homo sapiens, UniProt Q00056 201-287, W262F)
PRRX1 [16] = biological target: PRRX1 (Homo sapiens, UniProt P54821 80-166)
VAX1 [17] = biological target: VAX1 (Homo sapiens, UniProt Q5SQQ9 86-172, K157R)
HOXB6 [18] = biological target: HOXB6 (Homo sapiens, UniProt P17509 132-218)
Sequence of HOXB6 (Homo sapiens, UniProt P17509 132-218) (P17509 132-218): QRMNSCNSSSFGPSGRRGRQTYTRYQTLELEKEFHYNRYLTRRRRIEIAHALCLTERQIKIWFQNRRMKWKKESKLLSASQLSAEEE

Sequence of MSX2 (Homo sapiens, UniProt P35548 130-214) (P35548 130-214): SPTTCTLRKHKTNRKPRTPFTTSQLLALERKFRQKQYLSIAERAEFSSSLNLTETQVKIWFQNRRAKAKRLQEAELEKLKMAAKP
Sequence of HOXA4 (Homo sapiens, UniProt Q00056 201-287, W262R) (Q00056 201-287 W262R): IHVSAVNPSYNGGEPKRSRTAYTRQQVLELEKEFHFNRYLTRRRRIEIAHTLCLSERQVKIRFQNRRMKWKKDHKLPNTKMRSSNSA
Sequence of MSX2 (Homo sapiens, UniProt P35548 130-214, F161Y) (P35548 130-214 F161Y): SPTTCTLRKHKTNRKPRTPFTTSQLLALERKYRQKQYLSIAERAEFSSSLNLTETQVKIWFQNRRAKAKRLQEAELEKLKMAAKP
Sequence of VAX1 (Homo sapiens, UniProt Q5SQQ9 86-172, K157R) (Q5SQQ9 86-172 K157R): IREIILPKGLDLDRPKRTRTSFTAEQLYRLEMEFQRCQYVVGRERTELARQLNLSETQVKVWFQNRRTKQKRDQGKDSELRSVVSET
Sequence of HOXB6 (Homo sapiens, UniProt P17509 132-218, K202E) (P17509 132-218 K202E): as the sequence (P17509 132-218) above, with K71E counted along it
Sequence of ALX4 (Q9H161 200-286): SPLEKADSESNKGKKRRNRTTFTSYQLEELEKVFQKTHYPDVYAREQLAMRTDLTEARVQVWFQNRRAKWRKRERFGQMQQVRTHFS
Sequence of VAX1 (Homo sapiens, UniProt Q5SQQ9 86-172, T142I) (Q5SQQ9 86-172 T142I): as the sequence (Q5SQQ9 86-172 K157R) above, with T57I, R72K counted along it
Sequence of PRRX1 (Homo sapiens, UniProt P54821 80-166) (P54821 80-166): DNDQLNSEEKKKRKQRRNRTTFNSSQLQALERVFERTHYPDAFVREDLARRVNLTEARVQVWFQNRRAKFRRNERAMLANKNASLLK
Sequence of HOXA2 (Homo sapiens, UniProt O43364 129-215, R185K) (O43364 129-215 R185K): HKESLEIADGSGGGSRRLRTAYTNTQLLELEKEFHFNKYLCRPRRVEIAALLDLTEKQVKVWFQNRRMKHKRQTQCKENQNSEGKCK
Sequence of HOXA4 (Homo sapiens, UniProt Q00056 201-287, R217L) (Q00056 201-287 R217L): as the sequence (Q00056 201-287 W262R) above, with R17L, R62W counted along it
Sequence of HOXB4 (Homo sapiens, UniProt P17483 148-234) (P17483 148-234): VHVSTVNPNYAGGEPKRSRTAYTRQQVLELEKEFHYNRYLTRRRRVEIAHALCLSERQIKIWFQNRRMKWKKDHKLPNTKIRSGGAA
Sequence of HOXA2 (Homo sapiens, UniProt O43364 129-215, R185T) (O43364 129-215 R185T): as the sequence (O43364 129-215 R185K) above, with K57T counted along it
Sequence of HOXA4 (Homo sapiens, UniProt Q00056 201-287) (Q00056 201-287): as the sequence (Q00056 201-287 W262R) above, with R62W counted along it
Sequence of HOXA4 (Homo sapiens, UniProt Q00056 201-287, W262F) (Q00056 201-287 W262F): as the sequence (Q00056 201-287 W262R) above, with R62F counted along it
Sequence of HOXB4 (Homo sapiens, UniProt P17483 148-234, V174I) (P17483 148-234 V174I): as the sequence (P17483 148-234) above, with V27I counted along it
Sequence of PRRX1 (Homo sapiens, UniProt P54821 80-166, F113S) (P54821 80-166 F113S): as the sequence (P54821 80-166) above, with F34S counted along it

Sequence | binding signal (HOXB4 [1]) | binding signal (VENTX [2]) | binding signal (HOXA4 [3]) | binding signal (ALX4) | binding signal (PRRX1 [4]) | binding signal (VENTX [5]) | binding signal (HOXB6 [6]) | binding signal (HOXA2 [7]) | binding signal (HOXA4 [8]) | binding signal (HOXB4 [9]) | binding signal (PAX4) | binding signal (HOXA2 [10]) | binding signal (HOXA4 [11]) | binding signal (MSX2 [12]) | binding signal (MSX2 [13]) | binding signal (VAX1 [14]) | binding signal (HOXA4 [15]) | binding signal (PRRX1 [16]) | binding signal (VAX1 [17]) | binding signal (HOXB6 [18])
CTTAATTA | 13.5 upbm affinity estimate (log intensity, higher = more binding, comparable within an allelic series) | 12.5 upbm affinity estimate (log intensity, higher = more binding, comparable within an allelic series) | 11 upbm affinity estimate (log intensity, higher = more binding, comparable within an allelic series) | 14.5 upbm affinity estimate (log intensity, higher = more binding, comparable within an allelic series) | 12 upbm affinity estimate (log intensity, higher = more binding, comparable within an allelic series) | 12.3 upbm affinity estimate (log intensity, higher = more binding, comparable within an allelic series) | 10.3 upbm affinity estimate (log intensity, higher = more binding, comparable within an allelic series) | 13.8 upbm affinity estimate (log intensity, higher = more binding, comparable within an allelic series) | 13.1 upbm affinity estimate (log intensity, higher = more binding, comparable within an allelic series) | 14.2 upbm affinity estimate (log intensity, higher = more binding, comparable within an allelic series) | 12.6 upbm affinity estimate (log intensity, higher = more binding, comparable within an allelic series) | 13.8 upbm affinity estimate (log intensity, higher = more binding, comparable within an allelic series) | 14.3 upbm affinity estimate (log intensity, higher = more binding, comparable within an allelic series) | 14 upbm affinity estimate (log intensity, higher = more binding, comparable within an allelic series) | 13.6 upbm affinity estimate (log intensity, higher = more binding, comparable within an allelic series) | 13.9 upbm affinity estimate (log intensity, higher = more binding, comparable within an allelic series) | 13 upbm affinity estimate (log intensity, higher = more binding, comparable within an allelic series) | 13.6 upbm affinity estimate (log intensity, higher = more binding, comparable within an allelic series) | 13.8 upbm affinity estimate (log intensity, higher = more binding, comparable within an allelic series) | 12.5 upbm affinity estimate (log intensity, higher = more binding, comparable within an allelic series)
GGTAATTA | 13.7 upbm affinity estimate (log intensity, higher = more binding, comparable within an allelic series) | 12.6 upbm affinity estimate (log intensity, higher = more binding, comparable within an allelic series) | 10.9 upbm affinity estimate (log intensity, higher = more binding, comparable within an allelic series) | 14.4 upbm affinity estimate (log intensity, higher = more binding, comparable within an allelic series) | 11.6 upbm affinity estimate (log intensity, higher = more binding, comparable within an allelic series) | 12.6 upbm affinity estimate (log intensity, higher = more binding, comparable within an allelic series) | 10.4 upbm affinity estimate (log intensity, higher = more binding, comparable within an allelic series) | 14.1 upbm affinity estimate (log intensity, higher = more binding, comparable within an allelic series) | 13.2 upbm affinity estimate (log intensity, higher = more binding, comparable within an allelic series) | 14.4 upbm affinity estimate (log intensity, higher = more binding, comparable within an allelic series) | 12.4 upbm affinity estimate (log intensity, higher = more binding, comparable within an allelic series) | 14.1 upbm affinity estimate (log intensity, higher = more binding, comparable within an allelic series) | 14.3 upbm affinity estimate (log intensity, higher = more binding, comparable within an allelic series) | 14.2 upbm affinity estimate (log intensity, higher = more binding, comparable within an allelic series) | 13.8 upbm affinity estimate (log intensity, higher = more binding, comparable within an allelic series) | 14.1 upbm affinity estimate (log intensity, higher = more binding, comparable within an allelic series) | 12.8 upbm affinity estimate (log intensity, higher = more binding, comparable within an allelic series) | 13.5 upbm affinity estimate (log intensity, higher = more binding, comparable within an allelic series) | 14.2 upbm affinity estimate (log intensity, higher = more binding, comparable within an allelic series) | 12.9 upbm affinity estimate (log intensity, higher = more binding, comparable within an allelic series)
TTAATTAA | 13.5 upbm affinity estimate (log intensity, higher = more binding, comparable within an allelic series) | 12.4 upbm affinity estimate (log intensity, higher = more binding, comparable within an allelic series) | 11 upbm affinity estimate (log intensity, higher = more binding, comparable within an allelic series) | 14.7 upbm affinity estimate (log intensity, higher = more binding, comparable within an allelic series) | 12.1 upbm affinity estimate (log intensity, higher = more binding, comparable within an allelic series) | 12.1 upbm affinity estimate (log intensity, higher = more binding, comparable within an allelic series) | 10.3 upbm affinity estimate (log intensity, higher = more binding, comparable within an allelic series) | 13.7 upbm affinity estimate (log intensity, higher = more binding, comparable within an allelic series) | 13.2 upbm affinity estimate (log intensity, higher = more binding, comparable within an allelic series) | 14.2 upbm affinity estimate (log intensity, higher = more binding, comparable within an allelic series) | 12.6 upbm affinity estimate (log intensity, higher = more binding, comparable within an allelic series) | 13.7 upbm affinity estimate (log intensity, higher = more binding, comparable within an allelic series) | 14.3 upbm affinity estimate (log intensity, higher = more binding, comparable within an allelic series) | 13.9 upbm affinity estimate (log intensity, higher = more binding, comparable within an allelic series) | 13.5 upbm affinity estimate (log intensity, higher = more binding, comparable within an allelic series) | 13.6 upbm affinity estimate (log intensity, higher = more binding, comparable within an allelic series) | 13.1 upbm affinity estimate (log intensity, higher = more binding, comparable within an allelic series) | 13.7 upbm affinity estimate (log intensity, higher = more binding, comparable within an allelic series) | 13.5 upbm affinity estimate (log intensity, higher = more binding, comparable within an allelic series) | 12.5 upbm affinity estimate (log intensity, higher = more binding, comparable within an allelic series)
TAATTAAA | 13.3 upbm affinity estimate (log intensity, higher = more binding, comparable within an allelic series) | 12.1 upbm affinity estimate (log intensity, higher = more binding, comparable within an allelic series) | 10.8 upbm affinity estimate (log intensity, higher = more binding, comparable within an allelic series) | 14.4 upbm affinity estimate (log intensity, higher = more binding, comparable within an allelic series) | 11.9 upbm affinity estimate (log intensity, higher = more binding, comparable within an allelic series) | 11.9 upbm affinity estimate (log intensity, higher = more binding, comparable within an allelic series) | 10.1 upbm affinity estimate (log intensity, higher = more binding, comparable within an allelic series) | 13.5 upbm affinity estimate (log intensity, higher = more binding, comparable within an allelic series) | 12.8 upbm affinity estimate (log intensity, higher = more binding, comparable within an allelic series) | 14.1 upbm affinity estimate (log intensity, higher = more binding, comparable within an allelic series) | 12.4 upbm affinity estimate (log intensity, higher = more binding, comparable within an allelic series) | 13.5 upbm affinity estimate (log intensity, higher = more binding, comparable within an allelic series) | 14.1 upbm affinity estimate (log intensity, higher = more binding, comparable within an allelic series) | 13.9 upbm affinity estimate (log intensity, higher = more binding, comparable within an allelic series) | 13.5 upbm affinity estimate (log intensity, higher = more binding, comparable within an allelic series) | 13.4 upbm affinity estimate (log intensity, higher = more binding, comparable within an allelic series) | 12.3 upbm affinity estimate (log intensity, higher = more binding, comparable within an allelic series) | 13.6 upbm affinity estimate (log intensity, higher = more binding, comparable within an allelic series) | 13.4 upbm affinity estimate (log intensity, higher = more binding, comparable within an allelic series) | 12.3 upbm affinity estimate (log intensity, higher = more binding, comparable within an allelic series)
